Results reported in ChEMBL document CHEMBL1961873, “Compounds: GSK PKIS; Assays: Nanosyn kinase panel” (2012).

How the values were obtained:
[1] = molecular target: Sphingosine kinase 1 (Homo sapiens) (UniProt Q9NYA1); conditions: at 1 µM;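 note: mean SPHK1 inhibition value reported from the GSK PKIS kinase panel screen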
[2] = molecular target: T1, Sphingosine kinase 2 (Homo sapiens) (UniProt Q9NRA0); conditions: at 0.1 µM
T1 sequence (whole entry): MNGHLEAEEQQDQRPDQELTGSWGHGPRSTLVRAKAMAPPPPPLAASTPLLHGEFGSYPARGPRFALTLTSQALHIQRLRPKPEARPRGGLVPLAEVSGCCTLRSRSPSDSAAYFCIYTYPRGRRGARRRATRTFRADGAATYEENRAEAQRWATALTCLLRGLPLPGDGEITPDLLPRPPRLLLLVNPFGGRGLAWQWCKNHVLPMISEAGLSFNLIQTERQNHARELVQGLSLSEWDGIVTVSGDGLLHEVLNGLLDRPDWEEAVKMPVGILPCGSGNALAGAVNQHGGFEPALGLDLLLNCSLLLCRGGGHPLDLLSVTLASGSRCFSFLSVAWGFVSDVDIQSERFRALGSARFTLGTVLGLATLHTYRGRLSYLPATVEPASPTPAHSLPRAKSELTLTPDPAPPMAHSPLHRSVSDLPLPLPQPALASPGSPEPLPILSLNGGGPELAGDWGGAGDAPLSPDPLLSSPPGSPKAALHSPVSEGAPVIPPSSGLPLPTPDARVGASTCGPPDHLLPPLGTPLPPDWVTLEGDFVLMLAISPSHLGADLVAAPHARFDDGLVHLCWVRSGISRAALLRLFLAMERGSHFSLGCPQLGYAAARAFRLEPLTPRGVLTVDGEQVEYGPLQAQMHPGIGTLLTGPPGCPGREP

[3] = molecular target: T1, Sphingosine kinase 2 (Homo sapiens); conditions: at 1 µM
[4] = molecular target: Casein kinase II subunit alpha (Homo sapiens) (UniProt P68400); conditions: at 0.1 µM
Sequence of Casein kinase II subunit alpha (Homo sapiens) (P68400 whole entry, looked up): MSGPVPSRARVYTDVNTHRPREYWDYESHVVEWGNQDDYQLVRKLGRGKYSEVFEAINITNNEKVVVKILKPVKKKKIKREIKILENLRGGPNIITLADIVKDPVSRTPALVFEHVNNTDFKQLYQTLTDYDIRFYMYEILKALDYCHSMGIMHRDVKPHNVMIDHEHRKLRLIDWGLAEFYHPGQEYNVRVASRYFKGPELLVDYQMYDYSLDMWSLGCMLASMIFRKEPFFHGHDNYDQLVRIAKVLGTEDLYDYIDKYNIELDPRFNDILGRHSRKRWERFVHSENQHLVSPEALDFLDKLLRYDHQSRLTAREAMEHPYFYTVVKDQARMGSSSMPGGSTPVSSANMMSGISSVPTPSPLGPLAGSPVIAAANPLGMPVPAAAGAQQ

[5] = molecular target: Casein kinase II subunit alpha (Homo sapiens) (UniProt P68400); conditions: at 1 µM
[6] = molecular target: T2, Inhibitor of nuclear factor kappa-B kinase subunit alpha (Homo sapiens) (UniProt O15111); conditions: at 0.1 µM
T2 sequence (whole entry): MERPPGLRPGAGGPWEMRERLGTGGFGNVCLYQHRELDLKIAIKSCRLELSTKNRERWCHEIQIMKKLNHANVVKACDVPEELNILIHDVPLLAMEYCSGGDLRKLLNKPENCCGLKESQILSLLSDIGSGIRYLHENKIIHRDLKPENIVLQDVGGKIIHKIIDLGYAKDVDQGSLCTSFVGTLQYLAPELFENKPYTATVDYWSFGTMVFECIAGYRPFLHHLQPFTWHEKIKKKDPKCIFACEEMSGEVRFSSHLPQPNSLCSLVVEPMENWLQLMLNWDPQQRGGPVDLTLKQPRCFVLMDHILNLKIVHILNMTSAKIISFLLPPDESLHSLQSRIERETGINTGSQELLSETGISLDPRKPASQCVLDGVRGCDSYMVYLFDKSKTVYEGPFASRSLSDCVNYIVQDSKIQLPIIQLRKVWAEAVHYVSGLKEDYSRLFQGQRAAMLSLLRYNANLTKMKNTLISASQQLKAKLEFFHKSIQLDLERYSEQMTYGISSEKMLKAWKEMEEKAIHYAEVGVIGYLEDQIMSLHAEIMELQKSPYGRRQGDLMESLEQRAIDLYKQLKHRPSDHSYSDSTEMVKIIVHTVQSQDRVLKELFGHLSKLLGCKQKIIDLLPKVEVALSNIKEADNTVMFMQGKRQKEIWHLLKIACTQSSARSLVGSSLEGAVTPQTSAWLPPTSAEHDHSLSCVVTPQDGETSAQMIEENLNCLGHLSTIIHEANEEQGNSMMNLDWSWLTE

[7] = molecular target: T2, Inhibitor of nuclear factor kappa-B kinase subunit alpha (Homo sapiens); conditions: at 1 µM
[8] = molecular target: T3, Inhibitor of nuclear factor kappa-B kinase subunit beta (Homo sapiens) (UniProt O14920); conditions: at 0.1 µM
T3 sequence (whole entry): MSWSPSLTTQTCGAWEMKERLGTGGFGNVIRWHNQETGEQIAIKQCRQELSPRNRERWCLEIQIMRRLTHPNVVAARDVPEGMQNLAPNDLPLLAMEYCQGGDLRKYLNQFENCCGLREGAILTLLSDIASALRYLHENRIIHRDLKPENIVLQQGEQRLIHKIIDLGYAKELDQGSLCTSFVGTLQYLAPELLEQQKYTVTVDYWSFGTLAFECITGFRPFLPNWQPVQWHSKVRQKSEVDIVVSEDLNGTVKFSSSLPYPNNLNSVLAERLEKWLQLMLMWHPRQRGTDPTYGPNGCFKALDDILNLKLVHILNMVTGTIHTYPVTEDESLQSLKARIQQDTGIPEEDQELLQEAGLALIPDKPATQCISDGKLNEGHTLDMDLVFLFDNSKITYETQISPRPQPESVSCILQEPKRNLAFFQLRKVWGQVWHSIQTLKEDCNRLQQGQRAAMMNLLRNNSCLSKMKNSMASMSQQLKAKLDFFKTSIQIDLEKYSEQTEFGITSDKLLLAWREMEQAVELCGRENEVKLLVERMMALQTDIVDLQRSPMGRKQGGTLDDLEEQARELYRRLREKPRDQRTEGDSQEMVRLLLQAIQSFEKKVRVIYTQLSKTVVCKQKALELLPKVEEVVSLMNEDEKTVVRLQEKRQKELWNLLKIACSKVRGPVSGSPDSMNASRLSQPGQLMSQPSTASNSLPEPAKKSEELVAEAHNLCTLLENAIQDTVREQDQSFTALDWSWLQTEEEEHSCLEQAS

[9] = molecular target: T3, Inhibitor of nuclear factor kappa-B kinase subunit beta (Homo sapiens); conditions: at 1 µM
[10] = molecular target: T4, Inhibitor of nuclear factor kappa-B kinase subunit epsilon (Homo sapiens) (UniProt Q14164); conditions: at 0.1 µM
T4 sequence (whole entry): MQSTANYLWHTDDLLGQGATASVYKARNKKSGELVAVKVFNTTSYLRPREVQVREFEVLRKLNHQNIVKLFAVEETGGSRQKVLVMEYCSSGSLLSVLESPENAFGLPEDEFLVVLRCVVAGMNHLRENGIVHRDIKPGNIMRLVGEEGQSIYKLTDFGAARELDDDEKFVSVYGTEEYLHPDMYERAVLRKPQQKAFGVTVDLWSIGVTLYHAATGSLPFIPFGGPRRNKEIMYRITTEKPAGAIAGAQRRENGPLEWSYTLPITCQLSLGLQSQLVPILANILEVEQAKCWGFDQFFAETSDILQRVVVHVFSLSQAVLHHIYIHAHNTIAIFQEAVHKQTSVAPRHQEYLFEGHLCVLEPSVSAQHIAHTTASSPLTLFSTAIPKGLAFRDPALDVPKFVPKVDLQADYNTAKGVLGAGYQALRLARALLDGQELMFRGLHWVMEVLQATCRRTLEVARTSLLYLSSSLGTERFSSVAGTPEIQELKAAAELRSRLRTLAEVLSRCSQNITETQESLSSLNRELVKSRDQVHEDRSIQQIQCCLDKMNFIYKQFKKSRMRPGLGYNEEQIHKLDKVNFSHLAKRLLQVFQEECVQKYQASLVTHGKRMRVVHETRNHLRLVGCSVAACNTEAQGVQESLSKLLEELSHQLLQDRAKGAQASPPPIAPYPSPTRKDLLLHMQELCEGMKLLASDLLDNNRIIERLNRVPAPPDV

[11] = molecular target: T4, Inhibitor of nuclear factor kappa-B kinase subunit epsilon (Homo sapiens); conditions: at 1 µM
[12] = molecular target: T5, Serine/threonine-protein kinase Nek1 (Homo sapiens) (UniProt Q96PY6); conditions: at 0.1 µM
T5 sequence (whole entry): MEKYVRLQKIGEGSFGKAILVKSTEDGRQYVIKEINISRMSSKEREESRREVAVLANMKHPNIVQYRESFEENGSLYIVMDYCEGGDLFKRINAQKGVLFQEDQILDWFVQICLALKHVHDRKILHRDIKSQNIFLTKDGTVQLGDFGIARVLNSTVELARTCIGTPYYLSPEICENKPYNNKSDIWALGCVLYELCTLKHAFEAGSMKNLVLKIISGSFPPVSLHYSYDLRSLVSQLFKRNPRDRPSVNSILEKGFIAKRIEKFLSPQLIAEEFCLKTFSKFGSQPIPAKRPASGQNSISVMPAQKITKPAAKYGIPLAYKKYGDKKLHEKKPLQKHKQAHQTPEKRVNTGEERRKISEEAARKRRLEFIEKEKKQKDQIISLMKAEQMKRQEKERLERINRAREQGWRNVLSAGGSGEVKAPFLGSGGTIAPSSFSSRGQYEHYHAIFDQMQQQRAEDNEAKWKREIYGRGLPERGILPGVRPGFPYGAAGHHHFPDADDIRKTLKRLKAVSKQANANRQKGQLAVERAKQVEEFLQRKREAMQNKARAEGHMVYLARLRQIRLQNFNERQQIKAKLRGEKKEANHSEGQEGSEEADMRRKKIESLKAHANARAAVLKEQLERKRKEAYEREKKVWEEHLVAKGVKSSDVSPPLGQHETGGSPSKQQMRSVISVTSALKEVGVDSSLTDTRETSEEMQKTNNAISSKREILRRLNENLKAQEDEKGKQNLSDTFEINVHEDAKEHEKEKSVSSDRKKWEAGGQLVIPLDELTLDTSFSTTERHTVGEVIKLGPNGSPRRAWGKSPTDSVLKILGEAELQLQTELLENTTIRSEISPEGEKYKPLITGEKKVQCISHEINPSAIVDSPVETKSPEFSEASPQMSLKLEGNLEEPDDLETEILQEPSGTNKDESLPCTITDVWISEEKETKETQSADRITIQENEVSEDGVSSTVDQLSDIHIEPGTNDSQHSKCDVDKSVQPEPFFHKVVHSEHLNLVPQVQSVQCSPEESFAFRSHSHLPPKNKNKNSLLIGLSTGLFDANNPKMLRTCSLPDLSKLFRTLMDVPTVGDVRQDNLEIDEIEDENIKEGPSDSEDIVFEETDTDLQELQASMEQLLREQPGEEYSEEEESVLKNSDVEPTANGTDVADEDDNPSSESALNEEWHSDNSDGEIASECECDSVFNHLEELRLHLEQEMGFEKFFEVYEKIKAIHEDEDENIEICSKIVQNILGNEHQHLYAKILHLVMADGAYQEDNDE

[13] = molecular target: T5, Serine/threonine-protein kinase Nek1 (Homo sapiens); conditions: at 1 µM
[14] = molecular target: T6, Serine/threonine-protein kinase Nek2 (Homo sapiens) (UniProt P51955); conditions: at 0.1 µM
T6 sequence (whole entry): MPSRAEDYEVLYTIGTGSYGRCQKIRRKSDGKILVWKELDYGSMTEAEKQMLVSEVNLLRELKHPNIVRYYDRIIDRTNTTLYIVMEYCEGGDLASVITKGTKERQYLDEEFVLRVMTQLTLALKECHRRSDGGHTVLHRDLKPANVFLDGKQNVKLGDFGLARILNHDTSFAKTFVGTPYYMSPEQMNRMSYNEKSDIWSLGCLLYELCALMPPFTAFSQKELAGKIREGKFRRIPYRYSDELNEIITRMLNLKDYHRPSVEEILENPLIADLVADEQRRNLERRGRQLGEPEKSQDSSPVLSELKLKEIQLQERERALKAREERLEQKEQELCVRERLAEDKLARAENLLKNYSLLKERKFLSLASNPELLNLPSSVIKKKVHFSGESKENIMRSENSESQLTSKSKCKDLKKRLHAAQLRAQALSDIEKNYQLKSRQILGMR

[15] = molecular target: T6, Serine/threonine-protein kinase Nek2 (Homo sapiens); conditions: at 1 µM
[16] = molecular target: Serine/threonine-protein kinase Nek6 (Homo sapiens) (UniProt Q9HC98); conditions: at 0.1 µM
Sequence of Serine/threonine-protein kinase Nek6 (Homo sapiens) (Q9HC98 whole entry): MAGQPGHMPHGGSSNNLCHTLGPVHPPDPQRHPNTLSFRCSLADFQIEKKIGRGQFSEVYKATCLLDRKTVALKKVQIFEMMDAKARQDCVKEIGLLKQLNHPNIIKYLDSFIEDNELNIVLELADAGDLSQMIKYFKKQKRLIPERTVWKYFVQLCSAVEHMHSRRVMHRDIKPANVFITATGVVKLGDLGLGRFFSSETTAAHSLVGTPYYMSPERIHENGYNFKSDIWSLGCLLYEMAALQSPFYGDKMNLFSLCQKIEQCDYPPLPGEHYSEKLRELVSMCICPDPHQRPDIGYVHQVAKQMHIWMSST

[17] = molecular target: Serine/threonine-protein kinase Nek6 (Homo sapiens) (UniProt Q9HC98); conditions: at 1 µM
[18] = molecular target: Serine/threonine-protein kinase Nek7 (Homo sapiens) (UniProt Q8TDX7); conditions: at 0.1 µM
Sequence of Serine/threonine-protein kinase Nek7 (Homo sapiens) (Q8TDX7 whole entry, looked up): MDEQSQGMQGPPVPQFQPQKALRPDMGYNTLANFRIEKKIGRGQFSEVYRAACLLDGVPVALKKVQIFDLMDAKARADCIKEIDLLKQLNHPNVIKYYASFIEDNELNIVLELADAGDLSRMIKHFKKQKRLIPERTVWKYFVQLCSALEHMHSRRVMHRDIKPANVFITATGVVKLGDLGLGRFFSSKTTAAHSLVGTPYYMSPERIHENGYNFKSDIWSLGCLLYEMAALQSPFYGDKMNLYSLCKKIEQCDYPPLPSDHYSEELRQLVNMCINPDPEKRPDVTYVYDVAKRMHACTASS

[19] = molecular target: Serine/threonine-protein kinase Nek7 (Homo sapiens) (UniProt Q8TDX7); conditions: at 1 µM
[20] = molecular target: T7, Serine/threonine-protein kinase Nek9 (Homo sapiens) (UniProt Q8TD19); conditions: at 0.1 µM;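 note: reported value is the mean percent inhibition of NEK9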
T7 sequence (whole entry): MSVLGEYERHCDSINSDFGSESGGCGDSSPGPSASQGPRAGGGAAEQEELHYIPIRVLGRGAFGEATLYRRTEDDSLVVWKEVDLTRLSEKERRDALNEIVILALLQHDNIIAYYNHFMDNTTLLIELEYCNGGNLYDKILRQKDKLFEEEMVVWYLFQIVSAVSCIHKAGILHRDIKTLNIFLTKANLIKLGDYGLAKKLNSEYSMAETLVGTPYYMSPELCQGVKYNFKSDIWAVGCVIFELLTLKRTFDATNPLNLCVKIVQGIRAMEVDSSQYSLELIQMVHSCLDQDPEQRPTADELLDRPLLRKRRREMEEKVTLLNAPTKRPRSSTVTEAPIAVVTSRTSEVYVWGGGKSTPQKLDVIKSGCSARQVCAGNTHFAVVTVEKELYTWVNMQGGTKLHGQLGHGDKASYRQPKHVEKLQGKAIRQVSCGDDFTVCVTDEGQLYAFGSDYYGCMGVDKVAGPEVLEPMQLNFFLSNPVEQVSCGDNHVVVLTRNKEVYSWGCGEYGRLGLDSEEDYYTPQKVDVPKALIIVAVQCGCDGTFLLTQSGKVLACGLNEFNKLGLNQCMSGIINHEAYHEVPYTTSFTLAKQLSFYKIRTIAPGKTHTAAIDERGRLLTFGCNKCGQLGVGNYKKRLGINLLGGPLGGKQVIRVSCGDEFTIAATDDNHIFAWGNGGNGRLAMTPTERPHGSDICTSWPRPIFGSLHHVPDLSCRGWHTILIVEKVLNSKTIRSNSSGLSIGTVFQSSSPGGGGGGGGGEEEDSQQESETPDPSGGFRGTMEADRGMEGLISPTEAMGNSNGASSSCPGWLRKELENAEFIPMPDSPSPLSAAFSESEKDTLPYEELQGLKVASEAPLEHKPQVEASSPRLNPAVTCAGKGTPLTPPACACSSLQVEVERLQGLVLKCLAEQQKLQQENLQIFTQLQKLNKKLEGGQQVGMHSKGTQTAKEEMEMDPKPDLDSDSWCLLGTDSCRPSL

Sequence of Sphingosine kinase 1 (Homo sapiens) (Q9NYA1 whole entry): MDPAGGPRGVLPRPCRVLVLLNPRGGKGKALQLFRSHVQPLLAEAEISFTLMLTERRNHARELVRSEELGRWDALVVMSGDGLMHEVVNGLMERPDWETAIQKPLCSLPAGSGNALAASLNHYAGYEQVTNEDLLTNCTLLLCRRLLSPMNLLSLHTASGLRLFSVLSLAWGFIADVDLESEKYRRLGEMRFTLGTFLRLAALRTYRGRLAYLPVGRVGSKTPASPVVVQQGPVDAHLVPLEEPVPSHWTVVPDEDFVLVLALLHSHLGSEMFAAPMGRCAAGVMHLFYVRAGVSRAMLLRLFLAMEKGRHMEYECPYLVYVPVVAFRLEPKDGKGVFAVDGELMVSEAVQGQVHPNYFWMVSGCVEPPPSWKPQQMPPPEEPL

Work on `NS(=O)(=O)c1ccc(N/N=C2\C(=O)Nc3ccc(C(=O)NCCc4c[nH]cn4)cc32)cc1` yielded an inhibition [1] of -1.01%, an inhibition [2] of 1.57% and an inhibition [3] of 0.18%. The inhibition [4] was 6.03%, the inhibition [5] was 18.6% and the inhibition [6] was 10.2%. It also gave an inhibition [7] of 13%, an inhibition [8] of 4.11% and an inhibition [9] of 3.92%. It also gave an inhibition [10] of 7.82%, an inhibition [11] of 19% and an inhibition [12] of 2.19%. For the same compound, the inhibition [13] was -1.06%, the inhibition [14] was 5.57% and the inhibition [15] was 5.42%. For the same compound, the inhibition [16] was 3.45%, the inhibition [17] was 1.65% and the inhibition [18] was 4.83%. For the same compound, the inhibition [19] was 7.05% and the inhibition [20] was 10.2%.
